Test results published in ChEMBL document CHEMBL1961873, “Compounds: GSK PKIS; Assays: Nanosyn kinase panel” (2012).

How the values were obtained:
[1] = biological target: RAC-alpha serine/threonine-protein kinase (Homo sapiens) (UniProt P31749); conditions: at 0.1 µM
[2] = biological target: RAC-alpha serine/threonine-protein kinase (Homo sapiens) (UniProt P31749); conditions: at 1 µM
[3] = biological target: RAC-beta serine/threonine-protein kinase (Homo sapiens) (UniProt P31751); conditions: at 0.1 µM
Sequence of RAC-beta serine/threonine-protein kinase (Homo sapiens) (P31751 whole entry): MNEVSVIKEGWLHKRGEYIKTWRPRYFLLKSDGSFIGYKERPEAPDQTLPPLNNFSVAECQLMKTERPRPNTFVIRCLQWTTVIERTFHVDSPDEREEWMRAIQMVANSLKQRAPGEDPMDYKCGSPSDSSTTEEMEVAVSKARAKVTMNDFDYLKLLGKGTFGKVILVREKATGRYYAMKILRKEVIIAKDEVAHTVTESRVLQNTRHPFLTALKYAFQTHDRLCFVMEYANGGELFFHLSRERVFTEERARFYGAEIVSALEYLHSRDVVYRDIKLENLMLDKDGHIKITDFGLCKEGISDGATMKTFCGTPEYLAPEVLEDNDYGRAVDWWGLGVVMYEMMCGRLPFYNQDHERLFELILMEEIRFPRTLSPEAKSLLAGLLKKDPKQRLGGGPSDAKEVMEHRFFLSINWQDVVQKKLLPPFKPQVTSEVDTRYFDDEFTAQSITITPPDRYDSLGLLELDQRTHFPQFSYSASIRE

[4] = biological target: RAC-beta serine/threonine-protein kinase (Homo sapiens) (UniProt P31751); conditions: at 1 µM
[5] = biological target: RAC-gamma serine/threonine-protein kinase (Homo sapiens) (UniProt Q9Y243); conditions: at 0.1 µM
Sequence of RAC-gamma serine/threonine-protein kinase (Homo sapiens) (Q9Y243 whole entry): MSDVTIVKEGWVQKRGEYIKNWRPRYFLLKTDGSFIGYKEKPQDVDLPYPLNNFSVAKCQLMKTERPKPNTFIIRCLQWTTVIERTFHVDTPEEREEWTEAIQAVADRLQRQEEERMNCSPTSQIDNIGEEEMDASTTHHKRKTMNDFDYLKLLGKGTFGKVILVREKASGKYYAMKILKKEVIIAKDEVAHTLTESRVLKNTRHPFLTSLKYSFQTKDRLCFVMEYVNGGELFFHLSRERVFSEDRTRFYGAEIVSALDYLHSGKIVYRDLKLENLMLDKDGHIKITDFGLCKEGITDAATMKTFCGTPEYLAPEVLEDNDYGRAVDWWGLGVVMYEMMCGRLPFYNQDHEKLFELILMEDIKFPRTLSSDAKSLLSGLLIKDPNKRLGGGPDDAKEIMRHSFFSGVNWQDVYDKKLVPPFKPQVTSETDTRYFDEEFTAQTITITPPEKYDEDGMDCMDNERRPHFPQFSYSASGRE

[6] = biological target: RAC-gamma serine/threonine-protein kinase (Homo sapiens) (UniProt Q9Y243); conditions: at 1 µM
[7] = biological target: G protein-coupled receptor kinase 6 (Homo sapiens) (UniProt P43250); conditions: at 0.1 µM
Sequence of G protein-coupled receptor kinase 6 (Homo sapiens) (P43250 whole entry, looked up): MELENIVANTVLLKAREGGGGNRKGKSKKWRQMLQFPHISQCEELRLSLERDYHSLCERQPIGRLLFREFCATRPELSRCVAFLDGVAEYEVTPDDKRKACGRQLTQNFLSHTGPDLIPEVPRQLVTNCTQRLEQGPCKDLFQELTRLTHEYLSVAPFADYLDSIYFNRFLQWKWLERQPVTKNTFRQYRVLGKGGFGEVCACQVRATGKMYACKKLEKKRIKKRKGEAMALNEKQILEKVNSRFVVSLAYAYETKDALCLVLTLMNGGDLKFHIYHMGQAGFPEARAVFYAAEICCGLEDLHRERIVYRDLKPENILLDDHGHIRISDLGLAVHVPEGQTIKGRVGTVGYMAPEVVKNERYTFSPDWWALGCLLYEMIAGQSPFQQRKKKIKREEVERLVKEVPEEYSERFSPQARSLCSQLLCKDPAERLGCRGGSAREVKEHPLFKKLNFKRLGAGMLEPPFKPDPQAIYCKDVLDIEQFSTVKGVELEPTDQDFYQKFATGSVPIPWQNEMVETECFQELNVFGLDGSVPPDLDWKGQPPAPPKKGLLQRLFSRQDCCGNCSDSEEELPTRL

[8] = biological target: G protein-coupled receptor kinase 6 (Homo sapiens) (UniProt P43250); conditions: at 1 µM
[9] = biological target: T1, Rhodopsin kinase GRK7 (Homo sapiens) (UniProt Q8WTQ7); conditions: at 0.1 µM
T1 sequence (whole entry): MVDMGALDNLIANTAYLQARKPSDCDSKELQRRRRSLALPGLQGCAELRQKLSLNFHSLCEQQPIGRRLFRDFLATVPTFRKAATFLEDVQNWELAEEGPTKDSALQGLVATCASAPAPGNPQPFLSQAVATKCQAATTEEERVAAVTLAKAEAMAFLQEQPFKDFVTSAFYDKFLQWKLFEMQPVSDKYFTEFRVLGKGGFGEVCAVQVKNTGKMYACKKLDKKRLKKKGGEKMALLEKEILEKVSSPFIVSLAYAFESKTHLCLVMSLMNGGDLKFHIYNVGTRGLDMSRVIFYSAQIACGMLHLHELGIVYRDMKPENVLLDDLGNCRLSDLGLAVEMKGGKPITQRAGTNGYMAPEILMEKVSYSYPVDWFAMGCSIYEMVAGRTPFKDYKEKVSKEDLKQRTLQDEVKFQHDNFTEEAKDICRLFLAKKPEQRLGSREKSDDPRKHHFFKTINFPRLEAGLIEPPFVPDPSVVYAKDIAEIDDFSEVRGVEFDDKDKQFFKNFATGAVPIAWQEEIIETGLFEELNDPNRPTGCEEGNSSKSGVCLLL

[10] = biological target: T1, Rhodopsin kinase GRK7 (Homo sapiens); conditions: at 1 µM

Sequence of RAC-alpha serine/threonine-protein kinase (Homo sapiens) (P31749 whole entry): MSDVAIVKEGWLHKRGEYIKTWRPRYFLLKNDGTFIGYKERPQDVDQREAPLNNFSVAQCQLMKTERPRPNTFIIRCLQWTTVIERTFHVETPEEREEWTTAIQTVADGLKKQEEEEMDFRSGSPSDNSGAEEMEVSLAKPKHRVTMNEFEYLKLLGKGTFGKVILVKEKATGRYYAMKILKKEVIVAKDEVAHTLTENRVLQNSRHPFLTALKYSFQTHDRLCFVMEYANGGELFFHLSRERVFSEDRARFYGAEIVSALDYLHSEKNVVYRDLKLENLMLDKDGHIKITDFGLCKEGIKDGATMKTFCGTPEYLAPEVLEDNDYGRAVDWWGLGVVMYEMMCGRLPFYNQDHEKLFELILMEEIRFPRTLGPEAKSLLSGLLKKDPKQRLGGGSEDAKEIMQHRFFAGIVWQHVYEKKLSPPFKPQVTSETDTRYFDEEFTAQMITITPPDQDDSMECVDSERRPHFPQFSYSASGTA

| Compound | inhibition [1] [%] | inhibition [2] [%] | inhibition [3] [%] | inhibition [4] [%] | inhibition [5] [%] | inhibition [6] [%] | inhibition [7] [%] | inhibition [8] [%] | inhibition [9] [%] | inhibition [10] [%] |
| --- | --- | --- | --- | --- | --- | --- | --- | --- | --- | --- |
| COc1cc(/C=N/Nc2ncnc3[nH]ncc23)ccc1O | 0.87 | 0.81 | 1.01 | 0.76 | 1.65 | 0.92 | 4.89 | 5.42 | 2.24 | 5.07 |
| COc1ccc2[nH]c3c4[nH]c5ccc(OC)cc5c4c4c(c3c2c1)C(=O)NC4=O | 0.56 | 4.28 | 1.45 | 2.54 | 1.39 | 2.7 | 20.2 | 41.2 | 22.7 | 26.6 |
| COc1ccc(CNC(=O)c2ccc(-c3cc(-c4nnc(C)o4)ccc3C)cc2)cc1 | 0.11 | 0.4 | 0.92 | 1.2 | 0.06 | 0.12 | 6.21 | 16.4 | 2.86 | 10.6 |
| O=C(Nc1n[nH]c2cc(-c3ccc(F)cc3)ccc12)C1CC1 | 0.61 | 1.36 | 1.62 | 1.6 | 0.49 | 1.05 | 1.59 | 1.04 | 4.1 | 7.25 |
| c1ccc(-c2nc3n(c2-c2ccc4c(c2)OCO4)CCC3)nc1 | 0.15 | 0.19 | 0.67 | 0.83 | 0.55 | 0.06 | 3.19 | 2.38 | 1.13 | 3.19 |
| Nc1ncc(-c2cccc(S(N)(=O)=O)c2)c2scc(-c3ccc(F)c(Cl)c3)c12 | 0.6 | 1.09 | 0.29 | 2.33 | -0.27 | 5.34 | 0.4 | -0.33 | 6.15 | 6.1 |
| c1cc(-c2cnn3nc(N4CCOCC4)ccc23)nc(NC2CC2)n1 | 0.69 | 1.04 | 3.2 | 2.75 | 1.36 | 1.78 | 0.85 | 1.72 | 3.91 | 6.6 |
| CCn1c(-c2nonc2N)nc2ccccc21 | 1.46 | 2.48 | 0.69 | 2.24 | 0.81 | 3.67 | 1.21 | -3.25 | 1.89 | -9.67 |
| CCc1nn2ncccc2c1-c1ccnc(NC2CC2)n1 | 0.3 | 0.03 | -0.16 | 0.84 | 0.81 | 0.1 | 3.01 | 4.64 | 3.97 | 1.72 |
| NS(=O)(=O)c1ccc(Nc2ncc(-c3ccccc3)o2)cc1 | 0.78 | 0.93 | 2.08 | 1.95 | 0.97 | 1.49 | 4.73 | 3.06 | 2.42 | 2.99 |
| Fc1cccc(COc2ccc(Nc3ncnc4sc(-c5ccco5)cc34)cc2Cl)c1 | 0.99 | 0.75 | 0.95 | 1.84 | 0.12 | 50.3 | 2.57 | 11.6 | 11.4 | 43.4 |
| CS(=O)(=O)CCNCc1coc(-c2ccc3ncnc(Nc4ccc(OCc5ccccc5)cc4)c3c2)c1 | 0.45 | 0.14 | -0.99 | 1.09 | -0.18 | 3.26 | 4.06 | 12.1 | 6.27 | 5.05 |
| COC(=O)Nc1nc2ccc(S(=O)(=O)c3ccc(NC(=O)Nc4cc(C(F)(F)F)ccc4F)cc3)cc2[nH]1 | 1.04 | 0.21 | 1.6 | 1.74 | 2.62 | 2.2 | -1.79 | -0.49 | 4.02 | 1.96 |
| CCN(CC)S(=O)(=O)c1ccc(OC)c(Nc2ncc(-c3ccccc3)o2)c1 | 0.87 | -0.4 | 0.37 | 0.18 | 2.3 | -1.03 | 1.87 | -0.46 | 3.17 | -3.96 |
| CN(C)CCOc1ccc(-c2nc(-c3ccncc3)c(-c3ccc4c(c3)CC/C4=N\O)[nH]2)cc1 | 0.74 | 0.83 | 1.02 | 0.67 | 1.29 | 0.51 | 3.13 | 2.76 | 1.71 | 0.18 |
| NC(=O)c1sc(-n2cnc3ccc(C(F)(F)F)cc32)cc1OCc1ccccc1Br | 0.43 | 0.68 | 2.44 | 2.18 | 0.75 | 1.39 | 5.91 | 9.67 | 4.43 | 14.5 |
| CNC(=O)c1cncc(/C=C/c2ccccc2Cl)c1 | 0.07 | 1.96 | 0.21 | 0.07 | -0.57 | 0.32 | 1.74 | 10.9 | 2.3 | 10.8 |

| Compound | inhibition [1] [%] | inhibition [2] [%] | inhibition [3] [%] | inhibition [4] [%] | inhibition [5] [%] | inhibition [6] [%] | inhibition [7] [%] | inhibition [8] [%] | inhibition [9] [%] | inhibition [10] [%] |
| --- | --- | --- | --- | --- | --- | --- | --- | --- | --- | --- |
| CS(=O)(=O)CCNCc1ccc(-c2ccc3ncnc(Nc4ccc(OCc5ccccc5)c(C(F)(F)F)c4)c3c2)o1 | 1.54 | 1.3 | 1.35 | 2.2 | 0.3 | 3.04 | -0.85 | 1.09 | 10.8 | 3.42 |
| CC(=O)NCc1cccc(C#Cc2cncnc2Nc2ccc(OCc3cccc(F)c3)c(Cl)c2)c1 | -0.84 | -1.16 | -0.39 | 0.71 | 0.73 | 0.47 | 1.84 | 3.06 | -1.42 | 7.96 |
| COc1ccc(-c2cc3c(N)ncnc3o2)cc1 | -0.96 | -1.46 | -0.81 | -0.64 | -1.06 | 1.62 | -0.25 | 0.98 | 3.4 | -1.5 |
| Clc1ccc(-c2nn3ncccc3c2-c2ccnc(Nc3ccccc3)n2)cc1 | 0.13 | 0.62 | 0.64 | 1.15 | 1.22 | -0.89 | 2.85 | 1.72 | 3.88 | -1.87 |
| CCn1c(-c2nonc2N)nc2c(C#CC(C)(C)O)ncc(OC3CCNCC3)c21 | 70.1 | 92.8 | 85.2 | 95.5 | 74.7 | 94.2 | 4.09 | 7.13 | 7.74 | 17 |
| COc1cc(N2CCN(C(C)C)CC2)ccc1Nc1nc(Nc2ccc(F)cc2C(N)=O)c2cc[nH]c2n1 | 0.91 | 2.86 | 1.62 | 3.68 | 1.62 | 4.8 | 3.9 | 14.3 | 5.3 | 10.1 |
| Cc1cccc2c1NC(=O)/C2=N\Nc1ccc(S(N)(=O)=O)cc1 | 1.04 | 1.19 | 2.18 | 1.39 | 1.07 | 1.15 | 2.1 | 3.62 | 1.49 | -6.16 |
| COc1ccc(-c2oc3ncnc(N)c3c2-c2ccc(NC(=O)Nc3cc(C(F)(F)F)ccc3F)cc2)cc1 | 1.18 | 1.66 | 3.21 | 2.57 | 1.23 | 2.55 | 4.19 | 12.7 | 4.51 | 22 |
| CCCN1CCC(c2ccc(Nc3nc(Nc4cc(F)ccc4C(N)=O)c4cc[nH]c4n3)c(OC)c2)CC1 | -0.31 | 0.33 | 2.13 | 1.62 | 1.85 | 2.68 | 16.3 | 58.8 | 11.6 | 45 |
| Nc1nc(-c2ccc(F)cc2)c(-c2ccc3ncccc3n2)s1 | 0.67 | 1.34 | 2.24 | 2.19 | 5.53 | 1.9 | 5.89 | 5.57 | 6.78 | 7.94 |
| CCN1CCC(CC(=O)Nc2n[nH]c3nnc(-c4cccc(F)c4F)cc23)CC1 | 0.38 | 0.44 | -1.36 | 0.79 | -0.3 | 3.08 | 1.19 | 2.16 | 6.3 | 3.7 |
| CCNC(=O)O[C@H]1CN[C@H](C#Cc2cc3ncnc(Nc4ccc(OCc5cccc(F)c5)c(Cl)c4)c3s2)C1 | 1.21 | 0.9 | 3.39 | 2.59 | 1.29 | 1.95 | 2.11 | 4.14 | 2.34 | 2.31 |
| Cc1cccc(Nc2ncc(-c3ccccc3)o2)c1 | 2.47 | 3.09 | 2.46 | 2.97 | 2.2 | 5.22 | 5.33 | 4.72 | 4.29 | 3.7 |
| CNC(=O)c1cccc(C#Cc2cncnc2Nc2ccc(OCc3cccc(F)c3)c(Cl)c2)c1 | 0.17 | -0.5 | 0 | 0.98 | 0.81 | -1.1 | 0.71 | 3.57 | 1.29 | -1.25 |
| CCn1cc(-c2ccnc3[nH]ccc23)c(-c2cccc(NC(=O)Nc3ccc(OCc4ccccc4)cc3)c2)n1 | 1.5 | 1.68 | 1.8 | 3.99 | 0.23 | 2.59 | -2.36 | 0.99 | 3.4 | -2.29 |
| c1ccc(COc2ccc(Nc3ncnc4ccc(-c5ccco5)cc34)cc2)cc1 | 0.02 | 0.01 | -0.87 | 0.43 | 0.39 | 2.23 | -0.04 | 4.75 | 5.57 | 5.11 |
